# Measured values reported in PubChem BioAssay (NCI).
# “And” between values parts separate entries of the source, which are not always exact repeats. Equal entries are not always repeated. This is part of a sample that, as a whole, favours compounds with a hit. Of some 79,000 tested, about 15% had one in any assay. A structure can be active in one record and inactive in another. The source made the active and inactive calls. Cut-off read from the data, not from the text of the source: active = growth inhibition above about 70%; inactive = the rest.
# Assay: NCI Yeast Anticancer Drug Screen. Data for the sgs1 mgt1 strain (AID 161);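 note: 0% = growth of cultures given vehicle only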
# Conditions: S. cerevisiae sgs1 mgt1 strain, stronger effect = higher value
# Description: Growth inhibition of yeast strains with defined genetic alterations is measured as a screen for potential anti-cancer activity. Selected strains with alterations in DNA damage repair or cell cycle control were exposed to compounds and growth inhibition was measured relative to vehicle treated controls. The strain used in this assay is sgs1 mgt1
# [1] = at 5.0 µM (retest, dose inferred, filed as 0.5)
# [2] = at 50.0 µM (retest, dose inferred, filed as 5.0)
Structure (SMILES),growth inhibition [1],growth inhibition [2],growth inhibition (at 50.0 µM)
CC(=O)c1c2ccccc2cc2ccccc12,6% (inactive) and 45% (inactive),77% (active) and 98% (active),53% (inactive) and 94.7% (active)
Oc1ccc(N=Nc2ccccn2)c(O)c1,-67% (inactive) and 19% (inactive),94% (active) and 97% (active),98.2% (active) and 91.2% (active)
O=C1CSC(=S)N1c1ccc(Cl)c(C(F)(F)F)c1,6% (inactive),97% (active),98.9% (active)
Cc1c2ccccc2c(C=O)c2ccccc12,-13% (inactive),57% (inactive),91.2% (active)
Oc1c(Cl)cc(Cl)cc1Cc1cc(Cl)cc(Cl)c1O,92% (active) and 85% (active),98% (active),98.1% (active) and 99.4% (active)
CCOC(=O)C(Cc1ccccc1[N+](=O)[O-])C(=O)OCC,-21% (inactive),3% (inactive),28.6% (inactive)
Nc1ccc2c(n1)NCC/C2=N\Nc1ccccc1,-4% (inactive),69% (inactive),79% (active)
Fc1ccc2nc3ccccc3nc2c1,0% (inactive),10% (inactive),22.6% (inactive)
CC1OC(OC2CC(O)(C(=O)CO)Cc3c(O)c4c(c(O)c32)C(=O)c2ccccc2C4=O)CC(N)C1O (configuration not stated),86% (active),97% (active),89.5% (active)
OC(c1ccccc1)(c1ccccc1)c1ccccc1 (tested in a mixture with another compound),-3% (inactive),90% (active),-1.85% (inactive) and 92.7% (active)
CCOCc1ccccc1C(O)(c1ccc(OC)cc1)c1ccc(OC)cc1,6% (inactive) and -2% (inactive),10% (inactive) and 21% (inactive),60.5% (inactive) and 77.2% (active)
N#CC(=C1C=CC(=NOC(=O)Nc2cccc3ccccc23)C=C1)c1ccccc1,51% (inactive),100% (active),98.5% (active)
CCCCCCCCCCCCN1C(=O)[N+](C)(C)N=C1[O-],7% (inactive),60% (inactive),99.1% (active)
CCCCCCCN,-2% (inactive),91% (active),19.9% (inactive)
